Test results reported in ChEMBL document CHEMBL1961873, “Compounds: GSK PKIS; Assays: Nanosyn kinase panel” (2012).

Columns and labels:
[1] = molecular target: T1, Muscle, skeletal receptor tyrosine-protein kinase (Homo sapiens) (UniProt O15146); settings: at 1 µM;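 note: reported value is the mean percent inhibition of MuSK kinase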
T1 sequence (whole entry): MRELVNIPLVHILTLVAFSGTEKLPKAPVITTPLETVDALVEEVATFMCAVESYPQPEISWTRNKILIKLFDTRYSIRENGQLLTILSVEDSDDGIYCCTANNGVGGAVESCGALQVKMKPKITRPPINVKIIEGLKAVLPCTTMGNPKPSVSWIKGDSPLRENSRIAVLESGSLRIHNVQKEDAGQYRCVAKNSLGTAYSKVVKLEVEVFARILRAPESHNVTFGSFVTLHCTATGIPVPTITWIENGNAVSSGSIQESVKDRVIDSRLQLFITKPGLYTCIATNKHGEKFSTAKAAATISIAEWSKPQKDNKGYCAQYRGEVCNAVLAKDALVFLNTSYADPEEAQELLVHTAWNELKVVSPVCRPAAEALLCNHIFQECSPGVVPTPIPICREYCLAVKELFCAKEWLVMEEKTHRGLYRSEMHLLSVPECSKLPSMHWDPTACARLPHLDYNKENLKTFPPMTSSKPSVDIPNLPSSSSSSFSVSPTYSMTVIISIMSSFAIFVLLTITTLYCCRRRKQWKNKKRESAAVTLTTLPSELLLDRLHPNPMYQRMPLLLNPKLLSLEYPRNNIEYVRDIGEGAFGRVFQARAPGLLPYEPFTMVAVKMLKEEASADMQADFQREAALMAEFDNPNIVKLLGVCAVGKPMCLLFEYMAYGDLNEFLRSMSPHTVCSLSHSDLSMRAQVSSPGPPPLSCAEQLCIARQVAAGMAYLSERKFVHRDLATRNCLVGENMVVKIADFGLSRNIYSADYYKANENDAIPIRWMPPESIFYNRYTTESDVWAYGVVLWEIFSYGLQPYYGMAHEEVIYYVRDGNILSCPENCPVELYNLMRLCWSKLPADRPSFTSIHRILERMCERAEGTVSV

[2] = molecular target: Platelet-derived growth factor receptor alpha (Homo sapiens) (UniProt P16234); settings: at 0.1 µM
Platelet-derived growth factor receptor alpha (Homo sapiens), sequence (P16234 whole entry): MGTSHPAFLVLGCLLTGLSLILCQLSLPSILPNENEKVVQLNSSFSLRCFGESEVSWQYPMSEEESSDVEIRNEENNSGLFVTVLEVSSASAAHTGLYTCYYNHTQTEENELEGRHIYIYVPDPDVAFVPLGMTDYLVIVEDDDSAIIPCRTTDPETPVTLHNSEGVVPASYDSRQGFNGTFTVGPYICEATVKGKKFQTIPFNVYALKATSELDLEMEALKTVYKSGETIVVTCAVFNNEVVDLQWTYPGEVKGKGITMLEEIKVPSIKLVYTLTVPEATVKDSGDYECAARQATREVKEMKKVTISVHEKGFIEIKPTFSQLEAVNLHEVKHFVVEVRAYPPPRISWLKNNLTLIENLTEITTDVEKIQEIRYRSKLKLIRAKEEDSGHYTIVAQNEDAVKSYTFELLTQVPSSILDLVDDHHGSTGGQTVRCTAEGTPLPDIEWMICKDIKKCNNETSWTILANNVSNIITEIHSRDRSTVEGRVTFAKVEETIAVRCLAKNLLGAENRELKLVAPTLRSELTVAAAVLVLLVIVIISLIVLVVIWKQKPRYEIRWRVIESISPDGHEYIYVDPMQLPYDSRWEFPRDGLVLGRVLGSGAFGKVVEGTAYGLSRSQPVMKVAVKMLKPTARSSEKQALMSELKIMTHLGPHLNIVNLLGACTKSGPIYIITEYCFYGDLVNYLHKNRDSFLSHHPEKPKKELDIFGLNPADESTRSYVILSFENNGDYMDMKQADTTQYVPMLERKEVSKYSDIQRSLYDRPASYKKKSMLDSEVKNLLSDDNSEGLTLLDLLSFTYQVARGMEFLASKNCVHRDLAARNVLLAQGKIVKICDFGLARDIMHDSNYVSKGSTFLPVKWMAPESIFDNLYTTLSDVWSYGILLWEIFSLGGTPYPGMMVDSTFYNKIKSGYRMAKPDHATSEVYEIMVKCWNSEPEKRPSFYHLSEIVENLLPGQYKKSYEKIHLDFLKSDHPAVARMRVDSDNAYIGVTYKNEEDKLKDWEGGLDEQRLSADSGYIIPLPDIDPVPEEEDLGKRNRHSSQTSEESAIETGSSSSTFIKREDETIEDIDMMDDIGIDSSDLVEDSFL

[3] = molecular target: Platelet-derived growth factor receptor alpha (Homo sapiens) (UniProt P16234); settings: at 1 µM
[4] = system: Platelet-derived growth factor receptor alpha (Homo sapiens), P16234 [D842V]; settings: at 0.1 µM
Platelet-derived growth factor receptor alpha (Homo sapiens), P16234 [D842V], sequence (P16234 whole entry D842V): as the sequence (P16234 whole entry) above, with D842V counted along it

[5] = system: Platelet-derived growth factor receptor alpha (Homo sapiens), P16234 [D842V]; settings: at 1 µM
[6] = system: Platelet-derived growth factor receptor alpha (Homo sapiens), P16234 [T674I]; settings: at 0.1 µM
Platelet-derived growth factor receptor alpha (Homo sapiens), P16234 [T674I], sequence (P16234 whole entry T674I): as the sequence (P16234 whole entry) above, with T674I counted along it

[7] = system: Platelet-derived growth factor receptor alpha (Homo sapiens), P16234 [T674I]; settings: at 1 µM
[8] = system: Platelet-derived growth factor receptor alpha (Homo sapiens), P16234 [V561D]; settings: at 0.1 µM
Platelet-derived growth factor receptor alpha (Homo sapiens), P16234 [V561D], sequence (P16234 whole entry V561D): as the sequence (P16234 whole entry) above, with V561D counted along it

[9] = system: Platelet-derived growth factor receptor alpha (Homo sapiens), P16234 [V561D]; settings: at 1 µM
[10] = molecular target: Platelet-derived growth factor receptor beta (Homo sapiens) (UniProt P09619); settings: at 0.1 µM;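 note: reported value is the mean percent inhibition of the kinase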
Platelet-derived growth factor receptor beta (Homo sapiens), sequence (P09619 whole entry): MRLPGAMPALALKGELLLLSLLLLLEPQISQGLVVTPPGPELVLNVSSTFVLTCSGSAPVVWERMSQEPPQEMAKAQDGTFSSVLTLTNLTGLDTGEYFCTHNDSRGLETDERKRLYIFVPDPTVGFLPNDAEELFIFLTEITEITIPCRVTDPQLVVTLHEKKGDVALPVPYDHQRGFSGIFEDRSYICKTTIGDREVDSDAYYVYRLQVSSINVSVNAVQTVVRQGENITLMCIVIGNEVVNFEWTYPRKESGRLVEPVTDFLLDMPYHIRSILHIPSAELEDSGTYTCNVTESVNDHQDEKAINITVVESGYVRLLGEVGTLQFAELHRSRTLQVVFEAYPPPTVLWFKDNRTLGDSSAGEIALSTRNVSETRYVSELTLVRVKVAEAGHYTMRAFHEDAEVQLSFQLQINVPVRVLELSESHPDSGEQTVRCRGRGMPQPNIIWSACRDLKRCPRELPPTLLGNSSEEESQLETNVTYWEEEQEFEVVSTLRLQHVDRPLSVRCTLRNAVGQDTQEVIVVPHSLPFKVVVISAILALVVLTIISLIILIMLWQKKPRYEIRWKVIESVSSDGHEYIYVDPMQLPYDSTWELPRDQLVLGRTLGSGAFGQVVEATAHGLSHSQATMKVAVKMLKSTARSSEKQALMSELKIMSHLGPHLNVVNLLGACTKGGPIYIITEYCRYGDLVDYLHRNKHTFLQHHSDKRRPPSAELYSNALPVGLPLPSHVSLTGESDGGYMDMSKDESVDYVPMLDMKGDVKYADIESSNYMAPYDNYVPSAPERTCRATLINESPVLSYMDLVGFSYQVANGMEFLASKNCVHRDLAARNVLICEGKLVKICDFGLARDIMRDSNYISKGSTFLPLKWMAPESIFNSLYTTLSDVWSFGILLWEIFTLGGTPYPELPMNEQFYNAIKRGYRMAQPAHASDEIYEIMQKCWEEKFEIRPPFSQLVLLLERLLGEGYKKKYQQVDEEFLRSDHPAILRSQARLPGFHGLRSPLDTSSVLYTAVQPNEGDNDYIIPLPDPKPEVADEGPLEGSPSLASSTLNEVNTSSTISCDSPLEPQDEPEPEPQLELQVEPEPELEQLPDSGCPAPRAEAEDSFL

| Structure (SMILES) | inhibition [1] | inhibition [2] | inhibition [3] | inhibition [4] | inhibition [5] | inhibition [6] | inhibition [7] | inhibition [8] | inhibition [9] | inhibition [10] |
| --- | --- | --- | --- | --- | --- | --- | --- | --- | --- | --- |
| Fc1ccc(-c2ncn(C3CCNCC3)c2-c2ccnc(Oc3ccc4c(c3)OCO4)n2)cc1 | 4.22% | 11.8% | 15.7% | 2.99% | 5.32% | 11.5% | 16.1% | 5.05% | 5.41% | 7.36% |
| FC(F)(F)c1cccc(Nc2nccc(-c3cnn4nc(-c5ccccc5)ccc34)n2)c1 | 0.42% | 7.91% | 42.6% | 4.44% | 33.6% | 3.36% | 9.98% | 6.8% | 39.2% | 7.48% |
| c1ccc(Oc2ccc(Nc3ncc(-c4ccccc4)o3)cc2)cc1 | 2.81% | 7.17% | 11.5% | 4.48% | 3.18% | 4.06% | 10% | 7.31% | 19.6% | 3.82% |
| Nc1nccc(-c2c(-c3ccc(F)cc3)ncn2C2CCC(O)CC2)n1 (stereo not given) | 4.37% | 2.63% | 21.6% | 2.7% | 14.2% | 0.95% | 0.82% | 5.61% | 21.1% | 5.21% |
| Cc1ccc(NC(=O)c2ccoc2)cc1-c1ccc(C(=O)NCC2CC2)cc1 | 1.19% | 3.05% | 4.97% | 0.3% | 0.74% | 0.22% | 4.2% | 0.35% | 1% | 1.42% |
| NS(=O)(=O)c1ccc(Nc2cc(-c3ccc(O)c(F)c3)n[nH]2)cc1 | 41% | 17% | 61.5% | 4.48% | 39.5% | 11.1% | 73.5% | 33.2% | 68.3% | 11.8% |
| CCS(=O)(=O)c1ccc(OC)c(Nc2ncc(-c3cccc(-c4ccccc4F)c3)o2)c1 | 5.48% | 10.8% | 49.7% | 6.19% | 32.1% | 3.61% | 6.31% | 18.5% | 60.4% | 17.1% |
| O=C(Nc1n[nH]c2cc(-c3cc(F)ccc3F)ccc12)C1CC1 | 10.1% | 7.53% | 18.3% | 2.07% | 7.89% | 5.2% | 9.61% | 3.2% | 13.2% | 3.6% |
| COC(=O)Nc1nc2ccc(Sc3ccc(NC(=O)Nc4cc(C(F)(F)F)ccc4F)cc3)cc2[nH]1 | 78.7% | 10.8% | 57.6% | 0.97% | 1.45% | 7.2% | 74.8% | 11.9% | 56.3% | 4.35% |
| CN1CCN(CCCNc2nc3ccc(Oc4ccc(NC(=O)Nc5cc(C(F)(F)F)ccc5F)cc4)cc3[nH]2)CC1 | 59.2% | 32.6% | 76.4% | 2.11% | 4.41% | 29.5% | 90.7% | 36% | 80.7% | 14.1% |
| O=C1Nc2ccccc2/C1=C/Nc1ccc(-n2cncn2)cc1 | 30.9% | 10.5% | 45.5% | 4.56% | 24.2% | 13.1% | 67.2% | 10.8% | 44.8% | 7.25% |
| CN(C)CCOc1ccc(-c2cc(-c3ccc4c(c3)CCC4=NO)c(-c3ccncc3)o2)cc1 | -1% | 3.05% | 9.14% | 0.21% | 2.8% | -0.07% | 2.19% | 0.77% | 4.25% | 2.38% |
| NC(=O)c1ccc(Oc2nccc(-c3c(-c4ccc(F)cc4)ncn3C3CCNCC3)n2)cc1 | 9.48% | 5.32% | 10.6% | 2.12% | 4.3% | 2.24% | 6.2% | 5.07% | 7.97% | 4.31% |
| CCS(=O)(=O)c1ccc(OC)c(Nc2ncc(-c3ccccc3Cl)o2)c1 | 8.58% | 5.6% | 16.2% | 1.1% | 4.35% | 0.38% | 5.02% | 2.97% | 15.1% | 4.1% |
| O=C1NC(=O)C(c2cccc(Cl)c2)=C1Nc1ccc(Cl)c(C(=O)O)c1 | 3.32% | 5.36% | 9.61% | 0.72% | 1.68% | 6.92% | 5.66% | 2.77% | 0.49% | 1.55% |
| NC(=O)Cc1ccccc1Oc1nccc(-c2c(-c3ccc(F)cc3)ncn2C2CCNCC2)n1 | 1.69% | 3.58% | 7.12% | 0.37% | 0.79% | 3.6% | 2.14% | -0.19% | 4.04% | 3.93% |
| NC(=O)c1cc(-c2ccc(F)cc2)cc(-c2ccncc2)c1N | 1.32% | 3.04% | 7.4% | 1.68% | 12.2% | 4.18% | 7.19% | 3.94% | 4.61% | 2.02% |

| Structure (SMILES) | inhibition [1] | inhibition [2] | inhibition [3] | inhibition [4] | inhibition [5] | inhibition [6] | inhibition [7] | inhibition [8] | inhibition [9] | inhibition [10] |
| --- | --- | --- | --- | --- | --- | --- | --- | --- | --- | --- |
| NCc1ccc(-n2c(-c3nonc3N)nc3cnccc32)cc1 | 8.78% | 10.2% | 18% | 9% | 16.1% | 8.3% | 17.7% | 2.5% | 8.66% | 9.08% |
| NC(=O)c1cc(-c2ccncc2)cc(-c2ccccc2)c1N | 3.55% | 9.17% | 36.2% | 3.01% | 11.3% | 5.87% | 11.6% | 5.79% | 37.8% | 9.7% |
| NS(=O)(=O)c1ccc(N/N=C2\C(=O)Nc3ccc(C(=O)NCCCn4ccnc4)cc32)cc1 | 21.6% | 10.6% | 54.2% | 13% | 57.8% | 5.56% | 12.4% | 11.6% | 47% | 23.1% |
| Cc1ccc(C(=O)NC(C)C)cc1-c1ccc(C(=O)NCC2CC2)cc1 | -2.53% | 0.96% | 2.31% | 2.27% | 2.56% | 1.13% | 4.14% | 1.87% | 2.98% | 0.76% |
| CS(=O)(=O)CCNCc1ccc(-c2ccc3ncnc(Nc4ccc(OCc5ccccc5)c(Br)c4)c3c2)o1 | -1.75% | 6.94% | 12.7% | 2.31% | 4.09% | 2.28% | 5.56% | 3.03% | 5.85% | 3.75% |
| C[C@@H](Oc1cc(-n2cnc3ccc(OCC4CCN(C)CC4)cc32)sc1C(N)=O)c1ccccc1Cl | 88.3% | 26.5% | 75.7% | 10.9% | 54.2% | 12.7% | 62.1% | 14.7% | 64.7% | 39.8% |
| COc1cc2ncn(-c3cc(OCCc4ccccc4)c(C(N)=O)s3)c2cc1OC | 3.75% | 10.5% | 51.4% | 8.08% | 44.9% | 1.08% | 10.7% | 5.35% | 39.8% | 10.8% |
| Fc1ccc(-c2ncn(CCCN3CCOCC3)c2-c2ccncc2)cc1 | 1.32% | 6.11% | 7.26% | 2.37% | 1.54% | 1.55% | -0.15% | -0.24% | 3.42% | -0.37% |
| Cc1nnc(-c2ccc(C)c(-c3ccc(C(=O)NCc4ccc(Cl)cc4)cc3)c2)o1 | 0.1% | 4.51% | 8.84% | 3.25% | 2.53% | 6.19% | 6% | 1.34% | 2% | 1.36% |
| CCC(=O)Nc1ccc(C)c(-c2ccc(C(=O)NCC3CC3)cc2)c1 | 0.72% | 3.2% | 11.6% | 2.61% | 3.14% | 3.93% | 4.6% | 4.95% | 3.77% | -0.7% |
| CN(C)c1ccc2c(c1)/C(=C/Nc1ccc(S(N)(=O)=O)cc1)C(=O)N2 | 46.8% | 26.7% | 66.9% | 14.4% | 65.3% | 3.45% | 28.2% | 14.9% | 60.9% | 26.8% |
| COc1ccc(C2=C(N3CCc4ccccc43)C(=O)NC2=O)cc1 | 6.74% | 4.56% | 16.3% | 5.15% | 8.45% | 7.16% | 10.6% | 5.61% | 6.87% | 5.31% |
| Cc1ccc(C(=O)NC2CCC2)cc1-c1ccc(C(=O)NCC2CC2)cc1 | 3.12% | 1.47% | 4.53% | 3.52% | 0.66% | 3.43% | 3.17% | 2.49% | 5.32% | -0.12% |
| COc1ccc2cc(-c3c(-c4ccncc4)nc(-c4ccc([S+](C)[O-])cc4C)n3C)ccc2c1 (stereo not given) | 0.57% | 0.98% | 12.4% | -0.45% | 2.27% | 0.22% | 2.22% | -2.47% | 5.84% | 0.23% |
| Fc1ccc(-c2nc3n(c2-c2ccncc2)CCS3)cc1 | 2.27% | 6.42% | 11.1% | 4.17% | 3.44% | 5.4% | 6.09% | -0.4% | 4.82% | 3.87% |
| O=C(Nc1ccc(Oc2ccc3[nH]c(NC(=O)c4ccccc4)nc3c2)cc1)Nc1cc(C(F)(F)F)ccc1F | 63.9% | 27.8% | 78.4% | 1.94% | 8.54% | 13% | 83.1% | 25.5% | 79.4% | 9.24% |
| COc1cccc(/C=N/Nc2ncnc3c2cnn3-c2cccc(OC)c2)c1 | 3.43% | 2.69% | 14.9% | 2.84% | 7.96% | 2.59% | 6.59% | 2.65% | 7.82% | 4.05% |
